Screening data (PubChem BioAssay)
This is a sample that favours compounds with a hit; in the whole collection about 2.2% have one here.
LDHA inh – inhibitors of human lactate dehydrogenase A | purified LDHA, NADH/diaphorase-resazurin fluorescence; hits give low values | P00338 | AID 1347041 | activity change, % (values are at about 110 or 230 µM) | hit rate 0.15% among 480,000; in the data active = activity change below about -30%; inconclusive = mostly about -25% to -30%;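 also: plate controls were DMSO wells for no effect and wells without enzyme for full effect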
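LDH5 2 nM; NADH 0.06 mM, pyruvate 0.2 mM; 200 mM Tris pH 7.4, EDTA, Tween-20; 5 min RT. Detection: diaphorase 0.133 mg/mL + resazurin 37 µM, fluorescence ex540/em590 at 0 and 20 min; normalized to enzyme-free and DMSO wells.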
IDH1 R132H inh – human IDH1 R132H inhibition. O75874. Potency, µM (titrated, usually from 76.6 µM), for the others: at the top dose activity change, negative = inhibition, most hits filed as inhibitors. hit rate 0.093% among 390,000. IDH1-R132H enzyme, NADPH consumption, diaphorase/resazurin fluorescence; also: potency is read from the fitted curve at half-maximal effect; % is scaled to controls: 0 for no effect and ±100 for the full control effect; nearly all actives have a fitted effect of over 65% in size
Target sequence (O75874 whole entry R132H, stated change not applied): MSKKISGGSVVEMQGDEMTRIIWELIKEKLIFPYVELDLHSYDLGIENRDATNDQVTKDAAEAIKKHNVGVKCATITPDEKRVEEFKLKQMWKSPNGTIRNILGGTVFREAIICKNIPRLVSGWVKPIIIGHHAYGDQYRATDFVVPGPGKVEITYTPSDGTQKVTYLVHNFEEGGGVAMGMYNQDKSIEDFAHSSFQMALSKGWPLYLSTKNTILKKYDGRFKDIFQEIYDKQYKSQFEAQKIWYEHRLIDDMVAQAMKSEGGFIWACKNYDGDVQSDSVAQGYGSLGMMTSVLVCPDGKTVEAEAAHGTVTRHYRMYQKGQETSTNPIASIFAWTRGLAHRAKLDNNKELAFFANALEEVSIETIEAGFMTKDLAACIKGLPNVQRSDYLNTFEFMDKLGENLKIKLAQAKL
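IDH1-R132H (0.5 ug/mL dispensed) in pH 7.5 Tris buffer was preincubated 30 min with compound, then given a substrate mix of 0.016 mM NADPH and 2 mM alpha-KG for 80 min at room temperature; remaining NADPH was read by diaphorase/resazurin fluorescence.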
TGFb inhibitor – TGF-b pathway inhibition. hit rate 1.2% among 410,000. Potency, µM (series often up to 46.1 µM), without a hit: top-dose activity, negative = inhibition, hits mostly inhibitors. AID 588855. HepG2 CAGA-GFP TGF-b/SMAD3 reporter, GFP fluorescence, 18 h; TGF-beta stimulated, 500 pg/mL final; also: potency is read from the fitted curve at half-maximal effect; % is scaled to controls: 0 for no effect and ±100 for the full control effect; nearly all actives have a fitted effect of over 65% in size
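Using HEPG2 CAGA-GFP reporter cells at 1000 cells/well, we pinned test compounds, stimulated with recombinant TGF-beta (500 pg/mL final) and measured total well GFP after 18 h.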
S2 tox – cell viability loss in ATXN counter-screen | AID 651635 | hit rate 0.49% among 400,000 | Potency, µM (doses to about 56.7 µM), actives largely listed as cytotoxic | S2 cells (HEK-293 line with an ATXN2-luciferase reporter) viability, CellTiter-Fluor protease fluorescence, 24 h; also: potency is read from the fitted curve at half-maximal effect; nearly all actives have a fitted effect of over 40% in size
ATXN2 expr inh – reduces ATXN2 reporter expression in HEK-293 cells. HEK-293 ATXN2-luciferase reporter, luminescence, 24 h. Potency, µM (highest dose often 57 µM), inactives show top-dose activity change, negative = inhibition, actives largely listed as inhibitors. hit rate 0.72% among 360,000. AID 1745845; also: potency is read from the fitted curve at half-maximal effect; % is scaled to controls: 0 for no effect and ±100 for the full control effect; nearly all actives have a fitted effect of over 55% in size
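ATXN2-luciferase reporter cells (luciferase flanked by upstream and downstream ATXN2 gene portions) were treated 24 h at 37 °C with compounds at up to 57 uM. SteadyGlo luminescence gave expression; GF-AFC fluorescence gave viability.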
HepG2 tox – HepG2 cytotoxicity, counter-screen for TGF-b inhibitors; HepG2 CAGA-GFP viability, ATP luminescence, 18 h; Potency, µM (series often up to 46.1 µM), inactives show top-dose activity change, negative = cytotoxicity, usual class: cytotoxic; hit rate 0.76% among 410,000; also: potency is read from the fitted curve at half-maximal effect
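CellTiter-Glo luminescence gave cytotoxicity after 18 hours at 37 degrees C. The cells were HepG2 CAGA-GFP in 1% FBS DMEM, stimulated with 500 pg/mL TGF-beta after compound addition. %Activity was normalised to no-cell wells (complete cell-killing) and DMSO (no toxicity), and curves were fitted and classified.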
* marks the source's active call; other numbers are inactive results; i = inactive; ? = inconclusive; nt = not tested or not shown; ! = not confirmed by another sample; [ ] = dose if it differs, or a comment. Unless noted, calls follow the shape of the dose curve; as a rule, active = well fitted curve in the direction sought with a large enough effect; inconclusive = small, poorly fitted or top-dose-only effect, or another doubt; inactive = no such curve, though single readings can be large; an effect the other way counts as inactive or inconclusive.

SMILES	LDHA inh	IDH1 R132H inh	TGFb inhibitor	S2 tox	ATXN2 expr inh	HepG2 tox
CCOc1ccc(-n2c(-c3ccccc3)c[n+]3c2CCC3)cc1	-5	-6%	?	?	-30%[11.3 µM]	-21%
O=C(Nc1ccccc1)OC(CN1CCCCC1)C(F)(F)F (centres undefined)	-6	5%	8%	i	3%	-27%
COC(=O)Cn1c(Br)nc2c1c(=O)[nH]c(=O)n2C	-12	nt	nt	nt	nt	nt
Cc1ccc(S(=O)(=O)Nc2ccc(SC(F)F)cc2)c(C)c1	4	-3%	13µM*	?	-37%	-72%
CCOc1ccc(OCCC(=O)NNC(=O)c2ccccc2Cl)cc1	2	9%	0%	i	4%	-11%
O=C(Nc1cc(-c2ccccc2)[nH]n1)c1ccccc1	-11	7%	-21%	?	2%	-5%
CC(C)N1CCC(N2CCN(CCCc3ccccc3)CC2CCO)CC1 (centres undefined)	-2	7%	1%	i	-18%	3.2µM*
Cc1nn(C(C)C)c(C)c1CN1CCC(C(=O)Nc2cccc(-c3cccc(F)c3)c2)CC1	0	-7%	?	i	-36%	11µM*
COc1cc2c(C(=O)N3CCN(c4cccc(C(F)(F)F)c4)CC3)cn(CC(C)C)c(=O)c2cc1OC	6	-1%	11µM*	?	?	-27%
CCCCCCCNC(=O)C1(CC2CC(c3ccc(Cl)cc3)=NO2)CCNCC1 (centres undefined)	-11	-19%	?	nt	28µM*	18µM*
CCc1ccc(NC(=O)CSc2nnc(C(C)N3C(=O)COc4ccccc43)n2C)cc1 (centres undefined)	-1	nt	nt	nt	nt	nt
COc1cccc(C(=O)NCCc2csc(-c3ccc(Cl)cc3)n2)c1	0	0%	13µM*	?	?	-28%
COc1cccc(CC2(CO)CCN(Cc3cn(C)nc3C)CC2)c1	2	0%	-17%	i	-5%	-28%
O=C(CCCOc1ccc(Cl)cc1Cl)N/N=C/c1ccccc1O	-8	5%	?	?	25µM*	-34%
COc1cccc(-n2cc(C(=O)OCc3ccc(Cl)cc3)c3ccccc3c2=O)c1	-4	12%	17%	nt	nt	1%
COc1ccc(-n2ncc(N(C)n3cccc3)c(Cl)c2=O)cc1	-4	-1%	-13%	i	12%	3%
CCC(=O)NC(c1cc(Cl)c2cccnc2c1O)C(C)C (centres undefined)	13	nt	2.8µM*	?	7.1µM*	-42%
CC(=O)SC1CC(=O)N(c2c(C)cccc2C)C1=O (centres undefined)	-10	2%	?	i	6%	-46%
CCc1ccc(C(=O)/C=C/c2cccc([N+](=O)[O-])c2)cc1	7	nt	nt	nt	nt	nt
CC1CC(N(C(=O)c2ccco2)c2ccccc2)c2ccccc2N1 (centres undefined)	6	10%	-9%	i	4%	-45%
CCN(CC)c1ccc(S(=O)(=O)N2CCOCC2)cc1NC(=O)CN1C(=O)NC2(CCC(C)CC2)C1=O (centres undefined)	-3	7%	?	i	4%	-3%
Cn1c(=O)c2sccc2n2c(CCCC(=O)Nc3ccc(Oc4ccccc4)cc3)nnc12	-5	6%	13µM*	nt	nt	-38%
O=C(/C=C/c1cccc2ccccc12)c1ccncc1	-4	-13%	11µM*	i	?	11µM*
Cc1cccc(C(=O)NC(=S)Nc2ccc(Cc3ccncc3)cc2)c1	1	-1%	?	i	-8%	-29%
Cc1cc(C(=O)CSc2nc(N)cc(N)n2)c(C)n1-c1cccc(C(F)(F)F)c1	2	0%	-18%	i	-17%	-4%
SMILES	LDHA inh	IDH1 R132H inh	TGFb inhibitor	S2 tox	ATXN2 expr inh	HepG2 tox
CCOc1ccc(C(=O)Nc2cc(C)ccn2)cc1	3	3%	-19%	i	?	14µM*
COc1ccc(Cl)cc1S(=O)(=O)Nc1ccc(Cl)cn1	-8	1%	-19%	i	nt	-29%
Cc1cn([C@@H](CCCCNC(=O)OC(C)(C)C)C(=O)NCCCCCCCCCCC(=O)N2CCN(C(=O)OC(C)(C)C)CC2)nn1	0	10%	11µM*	16µM*	?	-11%
O=c1c(Cl)c(N2CCCCC2)cnn1-c1nc2ccccc2[nH]1	-1	2%	-1%	i	?	-41%
COc1ccc(-c2cc(C(F)(F)F)nc(NC3CCCC3)n2)cc1OC	3	2%	-2%	i	1%	22µM*
O=C(c1ccccc1)c1ccc(OCC(O)CNCc2ccc(F)cc2)cc1 (centres undefined)	-16	8%	?	nt	-16%	-58%
Cc1nnc(N/N=C/c2cccc(C(F)(F)F)c2)n1N	39	19%	?	i	0%	-45%
COc1ccccc1CNC(=O)Nc1nc(C(N)CCc2ccccc2)cs1 (centres undefined)	-3	nt	?	nt	?	13µM*
Cc1c(C(=O)Oc2cc(N)n(S(C)(=O)=O)n2)cccc1[N+](=O)[O-]	-14	-2%	0%	i	nt	-13%
CN(C)CCNc1oc(-c2cccc(Cl)c2)nc1C#N	-33*!	-2%	35%	i	-8%	-1%
O=C(c1ccc(S(=O)(=O)c2cccc(Cl)c2)c([N+](=O)[O-])c1)N1CCN(c2ccccn2)CC1	-1	0%	11µM*	i	nt	-97%
CC1=NN(C(=O)Cc2ccc([N+](=O)[O-])cc2)C(O)(C(F)(F)C(F)(F)F)C1 (centres undefined)	-3	-2%	11µM*	?	nt	-70%
COc1cc(-c2oc3ccc(C)cc3c(=O)c2O)cc(OC)c1OC	1	-11%	2.5µM*	nt	?	-42%
CC(=O)Nc1ccc(OCC(O)CN2CCN(S(=O)(=O)c3ccc(NC(C)=O)cc3)CC2)cc1 (centres undefined)	2	6%	13%	i	-2%	-3%
C#CCSc1nnnn1-c1ccc(Br)c(C)c1	-8	-8%	3%	i	3%	-19%
CCN1C(=O)/C(=C/C=C2\N(CC)c3cc(S(=O)(=O)N(C)C)ccc3N2c2ccccc2)SC1=S	0	52µM*	23%	?	0%	-17%
Cc1cc(OCC(=O)NCCc2nc3ccccc3[nH]2)cc(C)c1Cl	-3	-1%	20µM*	nt	nt	-45%
Cc1ccc(/C=C2\SC(=S)N(CCCC(=O)Nc3ccccc3C(=O)O)C2=O)cc1	-2	15%	-7%	i	13µM*	-5%
CCCC(C)NC(=O)Nc1cc(C(=O)NC2CC2)ccc1C (centres undefined)	-34*	nt	nt	nt	nt	nt
